SKKanGAS inh = blocks kanamycin growth of S. pyogenes SKKanGAS strain; 1.3% of 300,000 active; inhibition, % at 7.5 µM; BacTiter-Glo, 6 h; AID 1662;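 active = mean replicate score, as percent of positive control median, at least 50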;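 also: strain carries kanamycin resistance gene driven by streptokinase promoter and grows in 40 µg/ml kanamycin; loss of luminescence reflects streptokinase promoter inhibition or plain growth inhibition; 0% = median of DMSO wells and 100% = positive control at its reference dose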
Beta apoptosis = beta cell apoptosis inhibition. INS-1E cytokine-induced death, ATP luminescence, 48 h; percent of positive-control rescue, neutral wells zero. protection from apoptosis, % (concentration not given with the values). 0.8% of 300,000 active;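 active = Every replicate reaches about 75%, or at least half do and their mean reaches it too, limit read from the data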;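 also: 0% = cytokine-treated negative control wells and 100% = positive control rescue; higher means more ATP so stronger rescue from cytokine killing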
CSC inhib = cancer stem cell inhibition | cancer stem cell-like cells viability, luminescence | 1.1% of 300,000 active | AID 2717 | inhibition, % at 7.5 µM; in the data active = inhibition above about 75%; tested in HMLE shEcad cells
GRIN3A LBD mod = NR3A (human) ligand-binding domain modulation | NR3A LBD differential scanning fluorimetry, Tm shift; 0% = protein alone, 100% = glycine-bound protein | Tm shift relative to glycine control, % at 25 µM | 2.5% of 340,000 active | AID 1259313;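 active = melting temperature shift of at least 10% of the positive control shift, at one fixed dose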
MPTP block = inhibitors of mitochondrial permeability transition pore; isolated mouse mitochondria, Ca2+ swelling absorbance, 30 min; AID 602449; inhibition, % at 10 µM; 1.4% of 360,000 active;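 active = inhibition of 50% or more, scaled per plate between neutral and stimulator controls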;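 also: 0% = DMSO wells given calcium and 100% = 1 mM EGTA wells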
Mdm2 MdmX PPI = inhibitors of human Mdm2/MdmX interaction; SaOS-2 split-luciferase Mdm2/MdmX complementation, luminescence; inhibition, % at 8 µM; 3% of 330,000 active; AID 485346;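 active = inhibition of at least 50% at 8 µM in the primary screen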
* marks the source's active call; other numbers are inactive results; x = no result given. A selection: hits, their analogues and other compounds. The true share with any hit is near 6.9%.

SMILES | SKKanGAS inh | Beta apoptosis | CSC inhib | GRIN3A LBD mod | MPTP block | Mdm2 MdmX PPI
COCC(=O)NNC(=S)Nc1cccc(C)c1C | 5.9 | -3.4 | -6.7 | 0.7 | 0.0 | -23.3
COc1ccc(CNC(=O)CNC(=O)CNS(=O)(=O)c2ccc(C)c(C)c2)cc1 | -6.0 | -1.2 | -28.9 | 1.2 | 0.9 | 20.6
O=C(Cn1c(-c2ccccc2)noc1=O)NCc1ccccc1 | -1.3 | -0.6 | -11.2 | 12.7* | -0.3 | -11.6
O=C(Oc1ccc(Cl)c2cccnc12)c1ccco1 | 86.6* | 0.7 | 2.4 | 0.5 | -2.6 | 23.1
CCc1ccc(NC(=O)c2ccc3nc(N)sc3c2)cc1 | 14.6 | -4.2 | 31.9 | 15.8* | 2.7 | -20.3
COc1ccc(NC(=S)Nc2ccc(OCc3ccccc3)cc2)c(OC)c1 | 2.4 | x | x | 10.4* | 12.8 | -17.3
COc1ccccc1NC(=O)NC1(C(=O)N2CCCCC2)CCCCC1 | -8.8 | -0.8 | -11.4 | -1.6 | -0.8 | 17.1
Cc1[nH]c2ccccc2c1/C=N/NC(=S)NCc1ccccc1 | -24.4 | 0.6 | x | 22.7* | 1.9 | -0.9
Cc1csc(NC(=O)c2sc3nc(-c4cccs4)ccc3c2N)n1 | 31.8 | 0.9 | -27.5 | 28.4* | x | -82.3
COc1cccc(-c2cnc(C(O)c3c(C)cccc3C)[nH]2)c1 (configuration not stated) | x | x | x | x | -0.2 | x
O=C1CC(N(CCc2ccccc2)C(=S)Nc2ccccc2)C(=O)N1c1ccc(F)cc1 (configuration not stated) | 22.6 | 12.9 | 38.1 | 27.4* | 4.2 | 12.1
Cc1nn(-c2ccccc2)c2[nH]c(=O)c(CNCc3ccc4c(c3)OCO4)cc12 | -2.0 | 1.2 | x | 1.8 | -1.5 | 11.9
CC(C)C(NC(=O)c1ccccc1)c1nnc(SCC(=O)NC2CCCC2)n1C (configuration not stated) | -0.4 | 1.2 | -20.4 | -1.7 | -0.6 | -38.6
Cc1c(C(=O)NC(Cc2ccccc2)c2nc3ccccc3[nH]2)cccc1[N+](=O)[O-] (configuration not stated) | 4.5 | 2.2 | 7.3 | -5.7 | 37.4 | 10.0
O=C(CSc1nncs1)NNC(=O)c1ccco1 | x | -6.2 | -21.1 | -3.0 | 0.2 | 1.1
O=C(NC(=S)NNC(=O)c1ccccc1O)c1ccc(F)cc1 | 80.9* | 15.9 | 10.7 | -7.7 | 4.1 | 18.2
O=C(N/N=C/c1c(O)n(-c2ccccc2Cl)c(=O)c2ccccc12)C1COc2ccccc2O1 (configuration not stated) | 78.6* | 12.6 | 25.4 | -4.2 | 3.6 | 16.0
Cc1ccc(/C=N/Nc2cc(C)nc(NCc3ccccc3)n2)cc1 | 11.0 | 27.9 | 97.4* | 1.1 | 41.9 | 47.4
O=C(CCNS(=O)(=O)c1ccc(Cl)cc1)N1CCCCCC1 | -3.7 | -1.0 | -4.4 | 11.1* | -2.6 | -4.0
CCCCn1c(N)c(N(CCC(C)C)C(=O)CSc2nc3ccccc3s2)c(=O)[nH]c1=O | x | x | x | x | 0.5 | x
COc1ccc(OC)c(-c2csc(NC(=O)CSc3ccccc3)n2)c1 | 25.7 | 3.9 | 33.3 | 5.4 | 2.7 | 24.1
N#C/C(=C\c1ccccc1[N+](=O)[O-])c1nc(C2CC2)cs1 | -1.3 | -10.6 | 2.9 | 15.8* | 0.3 | -20.0
O=C(Nc1ccc(Cl)cc1)N1CCN(c2ccc3nnc(-c4ccc(F)cc4)n3n2)CC1 | 63.3* | 8.0 | 46.5 | 27.2* | 17.8 | 27.0
COc1cc(/C=C2/C(=O)ON=C2C)cc(Cl)c1O | -4.1 | -4.3 | -19.2 | 25.6* | 1.1 | 2.0
Cc1c(N2C(=O)CSC2c2ccc(F)cc2)c(=O)n(-c2ccccc2)n1C (configuration not stated) | -6.7 | -3.4 | -4.3 | 0.5 | 0.5 | -2.7
COc1ccc(OC)c(NC(=O)COC(=O)CCC2CCCC2)c1 | x | -4.1 | -10.0 | 2.5 | -2.8 | -11.7
O=C(CCC(=O)N1CCN(c2ccc(O)cc2)CC1)c1ccc(Br)cc1 | -0.3 | 4.7 | 101.1* | x | x | -13.3
CN(C)CCC1Sc2ccccc2Oc2ccccc21 (configuration not stated) | 1.5 | -14.9 | -19.6 | 1.4 | 13.6 | -5.6

Bioassay records from PubChem BioAssay.
